CYP2C19 activ = increases human CYP2C19 enzyme activity. P33261. recombinant CYP2C19, luciferin-H EGE luminescence; stronger effect = higher value; 0 = fully inhibited enzyme, 1 = untreated enzyme. activation factor at 5 µM. 96,000 tested, under 10 active. AID 1025;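 active = activation factor of at least 2 at 5 µM in the primary screen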;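 also: 0 = wells with 2.5 mM tranylcypromine and 1 = vehicle-only wells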
CYP2C9 act = CYP2C9 (human) activation. recombinant CYP2C9, luciferin-H conversion, luminescence; stronger effect = higher value; factor 1 = untreated enzyme, 0 = blocked. activation factor at 5 µM. 96,000 tested, 1.4% active;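 active = activation factor of 2 or more for CYP2C9 at a 5 µM dose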;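 also: 0 = sulfaphenazole-blocked wells and 1 = vehicle-only wells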
CYP2C19 inh = human CYP2C19 inhibition; P33261; CYP2C19 Supersomes, luciferin-H EGE luminescence, 30 min; inhibition, % at 5 µM; 96,000 tested, 21% active; AID 778;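 active = CYP2C19 inhibition above a set limit at 5 µM in the primary screen, cut at about 50% in these data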;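 also: plate controls were negative control wells for no effect and 2.5 mM tranylcypromine positive control for full effect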
CYP2C9 inhib = blocks human cytochrome P450 2C9. P11712. CYP2C9 Supersomes, luciferin-H conversion, luminescence. inhibition, % at 5 µM. 96,000 tested, 20% active. AID 777;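 active = blocking of liver enzyme CYP2C9 beyond about 50% at 5 µM, limit read from the data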
EphB4 ephrin blk = blocks human EphB4 binding to ephrin-B2; 97,000 tested, 0.15% active; EphB4 LBD / TNYL-RAW-Alexa532 peptide, fluorescence polarization; P54760; inhibition, % at 7 µM;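 active = inhibition above the screen-wide mean inhibition plus 3 SD, cut at about 15% in these data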;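 also: 0% = DMSO wells and 100% = excess unlabeled TNYL-RAW peptide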
Target sequence (P54760 whole entry, looked up, the tested form may be a part): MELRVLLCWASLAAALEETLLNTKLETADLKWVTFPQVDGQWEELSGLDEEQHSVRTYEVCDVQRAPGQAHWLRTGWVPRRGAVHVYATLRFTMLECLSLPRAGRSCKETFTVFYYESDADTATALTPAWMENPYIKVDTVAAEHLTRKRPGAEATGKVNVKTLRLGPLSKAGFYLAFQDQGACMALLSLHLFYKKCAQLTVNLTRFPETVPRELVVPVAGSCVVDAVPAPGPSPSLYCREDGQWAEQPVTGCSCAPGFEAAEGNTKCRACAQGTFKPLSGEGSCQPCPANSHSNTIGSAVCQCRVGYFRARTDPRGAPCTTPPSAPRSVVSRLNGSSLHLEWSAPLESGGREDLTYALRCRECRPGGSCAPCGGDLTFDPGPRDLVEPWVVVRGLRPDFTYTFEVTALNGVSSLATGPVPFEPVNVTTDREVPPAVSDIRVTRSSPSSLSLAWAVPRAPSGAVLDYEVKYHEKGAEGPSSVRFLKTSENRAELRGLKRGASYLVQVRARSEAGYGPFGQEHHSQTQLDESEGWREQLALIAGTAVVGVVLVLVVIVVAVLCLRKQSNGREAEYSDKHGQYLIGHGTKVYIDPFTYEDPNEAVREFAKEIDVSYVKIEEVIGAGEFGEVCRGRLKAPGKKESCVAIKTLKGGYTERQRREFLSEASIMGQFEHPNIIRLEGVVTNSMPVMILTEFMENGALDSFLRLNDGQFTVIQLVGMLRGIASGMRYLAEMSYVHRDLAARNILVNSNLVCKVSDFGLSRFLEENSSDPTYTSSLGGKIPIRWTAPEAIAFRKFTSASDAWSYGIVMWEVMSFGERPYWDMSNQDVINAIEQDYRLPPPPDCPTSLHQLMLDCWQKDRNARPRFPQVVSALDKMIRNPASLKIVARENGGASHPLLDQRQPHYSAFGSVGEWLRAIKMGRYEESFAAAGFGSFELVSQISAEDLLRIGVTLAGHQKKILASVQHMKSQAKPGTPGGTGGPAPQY
* hit, by the source's call. Hits are enriched below; roughly 27% of the tested compounds scored in any of these assays.

What do the screens show for `CCOCCCNS(=O)(=O)c1cc(Br)cc2c1N(C(=O)C1CC1)CC2`?
CYP2C19 activ: 0.8; CYP2C9 act: 2.3*; CYP2C19 inh: 18; CYP2C9 inhib: -131

Results for N#Cc1ccc(N=c2ssnc2Cl)cc1 ?
CYP2C19 activ: 1; CYP2C9 act: 0; CYP2C19 inh: 3; CYP2C9 inhib: 97*; EphB4 ephrin blk: -2

How did COc1ccccc1NC(=O)CN(c1ccccc1F)S(C)(=O)=O do in these assays?
CYP2C19 activ: 0.7; CYP2C9 act: 0.8; CYP2C19 inh: 29; CYP2C9 inhib: 15; EphB4 ephrin blk: 0

What do the screens show for `CC1(c2ccccc2)NC(=O)N(CC(=O)NC(=O)NCc2ccco2)C1=O` (configuration not stated)?
CYP2C19 activ: 0.9; CYP2C9 act: 0.9; CYP2C19 inh: 7; CYP2C9 inhib: 11; EphB4 ephrin blk: -5

Results for COCCCNC(=O)CCn1c(=O)c2ccccc2n(CC(=O)Nc2c(C)cccc2C)c1=O ?
CYP2C19 activ: 1; CYP2C9 act: 0.8; CYP2C19 inh: -2; CYP2C9 inhib: 17; EphB4 ephrin blk: -3

How did COc1ccc(C2Nc3ccccc3C(=O)N2Cc2ccco2)cc1COc1ccc(F)cc1 (configuration not stated) do in these assays?
EphB4 ephrin blk: 3

How did CCOC(=O)SC1=N/C(=C\c2ccc(N(C)C)cc2)C(=O)S1 do in these assays?
CYP2C19 activ: 0.9; CYP2C9 act: 0.3; CYP2C19 inh: 10; CYP2C9 inhib: 68*; EphB4 ephrin blk: -6

Results for CCOc1ccc(NC(=O)CNC(=O)c2ccc(OC)c(OC)c2)cc1 ?
CYP2C19 activ: 1.2; CYP2C9 act: 1.2; CYP2C19 inh: -18; CYP2C9 inhib: -18; EphB4 ephrin blk: -1

Results for C/C=C/C(=O)OCC(=O)NC(=O)NC(C)C ?
CYP2C19 activ: 1; CYP2C9 act: 1.1; CYP2C19 inh: 1; CYP2C9 inhib: -12; EphB4 ephrin blk: -2

What do the screens show for `O=C(c1cc2cc(Br)ccc2oc1=O)N1CCN(c2ccccn2)CC1`?
CYP2C19 activ: 0.9; CYP2C9 act: 0.9; CYP2C19 inh: 9; CYP2C9 inhib: 9; EphB4 ephrin blk: 3

How did CCOc1cc(C2CC(=O)NC(SCC)=C2C#N)ccc1O (configuration not stated) do in these assays?
CYP2C19 activ: 0.7; CYP2C9 act: 0.7; CYP2C19 inh: 33; CYP2C9 inhib: 27; EphB4 ephrin blk: 2

How did CC(C)C(=O)Nc1ncc2c(n1)CC(c1cccs1)CC2=O (configuration not stated) do in these assays?
EphB4 ephrin blk: 4

Results for O=C(Nc1cccn2ncnc12)c1ccccc1 ?
CYP2C19 activ: 1; CYP2C9 act: 0.9; CYP2C19 inh: 2; CYP2C9 inhib: 5; EphB4 ephrin blk: -5

How did O=C1CC(N2CCN(Cc3ccc4c(c3)OCO4)CC2)C(=O)N1CCc1ccccc1 (configuration not stated) do in these assays?
CYP2C19 activ: 0.9; CYP2C9 act: 1; CYP2C19 inh: 14; CYP2C9 inhib: 3

What do the screens show for `CCOC(=O)Cn1cc(/C=N/NC(=O)c2ccc(C#N)cc2F)c2ccccc21`?
CYP2C19 activ: 0.8; CYP2C9 act: 0.3; CYP2C19 inh: 22; CYP2C9 inhib: 75*; EphB4 ephrin blk: -5

Results for Cc1ccc(OCC(=O)Nn2c(C)nc3ccccc3c2=O)c(C(C)C)c1 ?
CYP2C19 activ: 1; CYP2C9 act: 0; CYP2C19 inh: 4; CYP2C9 inhib: 98*; EphB4 ephrin blk: 4

Results for CCOC(=O)N1CCC(NC(=O)c2cccc3c2C(=O)N(c2ccc(OC)cc2)C3)CC1 ?
CYP2C19 activ: 0; CYP2C9 act: 0; CYP2C19 inh: 97*; CYP2C9 inhib: 98*; EphB4 ephrin blk: 0

What do the screens show for `COc1cc(C(=O)Nc2ccc3c(c2)OCCO3)ccc1OC(C)C`?
CYP2C19 activ: 0.4; CYP2C9 act: 0.9; CYP2C19 inh: 55*; CYP2C9 inhib: 10; EphB4 ephrin blk: 1

Results for CCSc1nnc(-c2ccc(S(=O)(=O)NCc3cccs3)cc2)o1 ?
CYP2C19 activ: 0.9; CYP2C9 act: 0.3; CYP2C19 inh: 13; CYP2C9 inhib: 70*; EphB4 ephrin blk: -1

Results for CC1CC(C)CN(CCC(=O)Nc2cccc(Cl)c2)C1 (configuration not stated) ?
CYP2C19 activ: 0.3; CYP2C9 act: 0.8; CYP2C19 inh: 69*; CYP2C9 inhib: 18; EphB4 ephrin blk: 3

How did O=c1c(-c2ccc(Cl)cc2)[n+]([O-])c2ccccc2n1O do in these assays?
CYP2C19 activ: 1.1; CYP2C9 act: 0.7; CYP2C19 inh: -14; CYP2C9 inhib: 30; EphB4 ephrin blk: 0

Results for Cc1ccccc1NC(=O)c1ccccc1O ?
CYP2C19 activ: 0.9; CYP2C9 act: 0.8; CYP2C19 inh: 10; CYP2C9 inhib: 16; EphB4 ephrin blk: 2

Results for Cn1cc(CNC(=O)Nc2ccc3c(c2)OCO3)cn1 ?
CYP2C19 activ: 0.9; CYP2C9 act: 1.1; CYP2C19 inh: 14; CYP2C9 inhib: -12; EphB4 ephrin blk: 1

Results for O=S(=O)(/C=C/c1ccccc1)N1CCN(c2ccccc2)CC1 ?
CYP2C19 activ: 0.7; CYP2C9 act: 1.1; CYP2C19 inh: 30; CYP2C9 inhib: -13; EphB4 ephrin blk: -5

How did COCCNC(=O)COc1ccc(C)cc1C do in these assays?
CYP2C19 activ: 0.3; CYP2C9 act: 0.9; CYP2C19 inh: 67*; CYP2C9 inhib: 9; EphB4 ephrin blk: 1

What do the screens show for `COc1ccc(OC)c(S(=O)(=O)N2CCN(c3c(C)cccc3C)CC2)c1`?
CYP2C19 activ: 0.5; CYP2C9 act: 0; CYP2C19 inh: 50*; CYP2C9 inhib: 98*; EphB4 ephrin blk: 1

What do the screens show for `Cc1ccc(-c2noc(C3CCCN(C(=O)c4ccc(F)cc4F)C3)n2)cc1` (configuration not stated)?
CYP2C19 activ: 0.8; CYP2C9 act: 0.6; CYP2C19 inh: 22; CYP2C9 inhib: 39; EphB4 ephrin blk: -5

How did CC(=NCc1ccco1)c1c(C)[nH]n(-c2nc3ccccc3s2)c1=O do in these assays?
CYP2C19 activ: 1; CYP2C9 act: 0.9; CYP2C19 inh: 2; CYP2C9 inhib: 10; EphB4 ephrin blk: 0

What do the screens show for `O=C(c1csc2c1CCCC2)N1CCN(c2cccc(C(F)(F)F)c2)CC1`?
CYP2C19 activ: 0.3; CYP2C9 act: 1.6; CYP2C19 inh: 65*; CYP2C9 inhib: -61; EphB4 ephrin blk: 4

How did Cc1noc(C)c1COC(=O)c1ccc2c(c1)OCCO2 do in these assays?
EphB4 ephrin blk: 1

How did c1ccc(-c2nc3nc4ccccc4nc3n2Cc2ccco2)cc1 do in these assays?
CYP2C19 activ: 0.9; CYP2C9 act: 0.5; CYP2C19 inh: 8; CYP2C9 inhib: 51*; EphB4 ephrin blk: -7

What do the screens show for `CCCCCC(=O)NC(NC(=S)NC1CCS(=O)(=O)C1)C(Cl)(Cl)Cl` (configuration not stated)?
EphB4 ephrin blk: -2

High-throughput results as filed in PubChem.
